Compounds without any hit were thinned out: in the full panel of roughly 83,000, 20% have a hit.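 Compound tested at a single concentration for 48 hours in 96-well plates; a percent growth value below 10 was scored as active.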 Values without a mark were called inactive. Activity calls are given as the source filed them.

This experiment deals with HL-60(TB) leukemia. The experiment is described as follows: NCI-60 one-dose screen, 48 h (100 = growth as untreated, 0 = no growth, -100 = all killed). Particulars: 10 µM unless noted.
`COc1ccc(-c2nnc(SCC(=O)Nc3ccc(C(=O)/C=C/c4cc(OC)c(OC)c(OC)c4)cc3)n2-c2ccccc2)cc1OC`: the growth is 46.1% [100 µM].
For `C=C1SC(=Nc2ccccc2Cl)N(C(=O)c2sc3ccccc3c2Cl)C1(C)C`, the growth was 1.29% (active).
On to `O=C1c2c(c3c4cc(F)ccc4oc3c3[nH]c4ccccc4c23)C(=O)N1O`, for which the growth is 41.8%.
The figure for `COc1cc(C)c2sc3ccccc3c(=O)c2c1NCCN(C)C` is 61.2%.
For `N=c1c(C(=O)OCc2ccccc2)ncc(CCl)n1O` the value was 81.4%.
Regarding `COc1ccc2c(c1)nc(N)c1c3cccnc3cn21`, the growth is 14.9%.
The figure for `N=C(N)c1ccc(-c2ccc(-c3ccco3)o2)cc1F` is -17.1% (active).
With `CCc1ccc(-c2nnc(COc3ccc(-c4nc5ccccc5[nH]4)cc3OC)o2)cc1`, the growth was 78.4%.
For `O=C(/C=C/c1ccc(F)cc1)N1CCN(C(=O)/C=C/c2ccc(C(F)(F)F)cc2)CC1`, the growth was 97%.
As to `CC1=C(/C=C/C(C)=C/C=C/C(C)=C/C(=O)Nc2ccc(O)cc2)C(C)(C)CCC1`, the growth is -32.3% (active).
On to `CCOC(=O)C1=C(c2ccccc2)N=C2N(c3ccccc3)N=C(C(C)=O)N2C1c1ccc(F)cc1` (stereo not given), for which the growth is 89.8%.
For `N#Cc1c(-c2ccco2)nc2c(c(-c3ccccc3)nn2-c2ccccc2)c1-c1ccc(O)cc1` the value was 22.9%; for `CCCCc1nc(Cl)c(C2CC(c3ccc(S(N)(=O)=O)cc3)=NN2c2cc(Cl)cc(Cl)c2)[nH]1` (stereo not given), 9.72% (active); for `NC1N=C(SCC(=O)N2CCN(c3cc4c(cc3F)c(=O)c(C(=O)O)cn4C3CC3)CC2)NC(=O)/C1=C/c1ccc(Cl)cc1` (stereo not given), 102%.
Consider `Clc1cccc(CNc2c3ccccc3nc3ccccc23)c1`, for which the growth was 9.02% (active).
As for `Fc1cc(-c2ncc(-c3cc(F)c(F)c(F)c3)c(NC3CCCCCC3)n2)cc(F)c1F`, the growth was 97.4%.
With `COc1ccc(Nc2ncc(C#N)c(NCCCNC(=O)C3CCC3)n2)cc1`, the growth is 41%.
Take `Clc1nnc2c3ccccc3ccn12`: the growth is 92.6%.
For `C/C(=C(/c1ccccc1)c1ccc(N2C(=O)c3cccc4c(NCc5ccccc5)ccc(c34)C2=O)cc1)c1ccccc1`, the growth was 103%.
Take `COc1cc(/C=C/C(=O)Nc2ccc3c(c2)/C(=C\c2cccn2C)C(=O)N3)cc(OC)c1OC`: the growth was 40.6%.
The figure for `CC(=O)Oc1ccc(Cl)cc1CN(C(C)=O)C1CCCCC1` is 92.8%; for `CCCCCCCCCCCCCCCCCC1=NCCN1CCOC1=C(Cl)C(=O)c2ccccc2C1=O` it is 70.1%; for `O=c1cc(-c2ccccc2)nc(SCc2nc3cc(Cl)c(Cl)cc3[nH]2)[nH]1` it is 101%.
As for `CC(=O)c1cc(C(=O)c2ccc3c(c2)Sc2ccccc2N3)c2c(C)cc(C)cn12`, the growth is -12.6% (active).
For the compound `O=C(COc1cccc(/C=C2\COc3ccccc3C2=O)c1)Nc1nccs1`, the growth is -58.4% (active).
As to `O=c1c2ccccc2c(=O)c2c1sc1c(=O)c3ccc(O)cc3c(=O)c12`, the growth was -30.6% (active).
For `COc1cc(/C=C/C(=O)c2cc(OC)c(OC)c(OC)c2)ccc1Oc1nc2c(c(=O)n(C)c(=O)n2C)n1C` the value was -13.1% (active).
For the compound `CCCCC/C(=C\c1ccccc1)C1OC(C)C(C)O1` (stereo not given), the growth was 115%.
As for `COC1=C(OC)C(=O)C=CC1=O`, the growth was 60.8%.
The figure for `c1ccc2c(-c3nccs3)c[nH]c2c1` is 85.1%.
For `O=C(Cc1cccc2ccccc12)N/N=C/c1ccc2c(c1)CCC2` the value was 68.3%.
For the compound `Cc1cc(Cl)ccc1Nc1nc(C(F)(F)F)ccc1C(=O)N/N=C/c1ccc(F)cc1`, the growth is -35.6% (active).
The figure for `OC(CNC1CCCCC1)Cn1c2ccc(I)cc2c2cc(I)ccc21` (stereo not given) is 93.7%.
The figure for `COc1ccc(C(=O)C2CC2c2ccc(Cl)cc2)cc1` (stereo not given) is 14.1%; for `COc1ccc(-c2[nH]nc(N)c2-c2cc(OC)c3c(c2)OCO3)cc1` it is 20.5%; for `CCCCCCC/C(=N\N=C(N)N)c1ccc(O)cc1` it is 6.11% (active).
For `Cc1cc(C#Cc2ccccc2)ccc1-n1c(/C=C/c2cc(O)ccc2O)nc2ccccc2c1=O` the value was -11.9% (active); for `COc1cc2nccc(Oc3ccc(NC(=O)Nc4cc(C)on4)c(Cl)c3)c2cc1OC`, 9.48% (active).
Take `Cc1cc(C)n(CC(=O)Nc2ccc(-c3nc4ccccc4s3)cc2)n1`: the growth is 103%.
The figure for `O=Cc1ccc(-c2cn3ccnc3c(-c3ccc4ncn(Cc5ccccc5)c4c3)n2)cc1` is 83.5%.

These data come from PubChem BioAssay (NCI).
